PubChem BioAssay (NCATS)
A number with no mark means an inactive call. Results filed as inconclusive are left out. Entries that show only a call come without a potency. The source made the active and inactive calls. Unless noted, calls come from the whole dose curve; as a rule, active = well fitted curve in the direction sought with a large enough effect; inconclusive = small, poorly fitted or top-dose-only effect, or another doubt; inactive = no such curve, though single readings can be large; an effect the other way counts as inactive or inconclusive.

Legend:
[1] = biological target: Beta-2 adrenergic receptor (Homo sapiens) (UniProt P07550); experiment: qHTS validation assay of beta-arrestin-biased ligands of beta2-adrenergic receptor (AID 485366)
Procedure, shortened: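 Tango cells expressing recombinant beta2-AR and beta-arrestin with tTA-driven luciferase, in DMEM with 1% FBS. Compounds were titrated up to 46 microM for 18 hr at 37 degrees C. Luminescence was read 15 min after substrate; curves were fitted and class-assigned.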

[2] = biological target: ATP-dependent 6-phosphofructokinase (Trypanosoma brucei brucei) (UniProt O15648); experiment: qHTS Validation Assay to Find Inhibitors of T. brucei phosphofructokinase (AID 485368)
Procedure, shortened: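 Activity was read as ADP production by luminescence (ADP-Glo) after 45 min at room temperature. The enzyme was 1.25nM PFK in 0.1M TEA pH 8.0 with 0.5 mM F6P, 0.1mM ATP and 5 mM MgCl2. Compounds were titrated up to 57 uM and % activity normalized to no-enzyme and full-enzyme controls.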

[3] = biological target: Thioredoxin reductase 1, cytoplasmic (Rattus norvegicus) (UniProt O89049); experiment: qHTS Assay for Substrates of Mammalian Selenoprotein Thioredoxin Reductase 1 (TrxR1) (AID 488772);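 note: NADPH fluorescence in the first read after selenite addition and not the 8 min delta; series mostly up to about 57 µM; a drop in NADPH fluorescence below the no-compound background marks a TrxR1 substrate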
Procedure, shortened: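 Quantitative HTS in Tris-HCl buffer at pH 7.5 with EDTA and Tween-20, using rat TrxR1, 400 uM NADPH and 400 uM selenite (final). A fall in initial NADPH fluorescence relative to background marked substrate behaviour.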

[4] = biological target: Thioredoxin reductase 1, cytoplasmic (Rattus norvegicus) (UniProt O89049); experiment: qHTS Assay for Inhibitors of Mammalian Selenoprotein Thioredoxin Reductase 1 (TrxR1) (AID 488773); settings: Potency: inhibition;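 note: drop in NADPH fluorescence over an 8 min run after selenite addition; series mostly up to about 57 µM; nearly all actives have a fitted effect of over 40% in size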
Procedure, shortened: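 Steps: enzyme (90 nM) plus NADPH (400 uM final), 5 min at ~22 deg C; compound added, 15 min; selenite (400 uM final) added; fluorescence followed for 8 min. Concentration-response curves derived from the normalized delta values.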

[5] = biological target: Flap endonuclease 1 (Homo sapiens) (UniProt P39748); experiment: qHTS Validation Assay for the Inhibitors of Human Flap endonuclease 1 (FEN1) (AID 488816)
Procedure, shortened: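 FEN1, dispensed as a 10 nM reagent, was preincubated with pin-transferred compounds for 15 min at room temperature before substrate was added (50 nM final). Plates were read at 0 and 15 min, and a four-parameter Hill equation was fitted to the concentration-response data.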

[6] = biological target: M-phase phosphoprotein 8 (Homo sapiens) (UniProt Q99549); experiment: qHTS Validation Assay for Inhibitors for MPP8 Chromodomain Interactions with Methylated Histone Tails (AID 488949);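 note: AlphaScreen signal from MPP8 chromodomain bound to biotinylated H3K9me3 peptide; top concentration of the series differs between compounds; nearly all actives have a fitted effect of over 55% in size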
Procedure, shortened: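 AlphaScreen read-out: streptavidin donor and nickel chelate acceptor beads (final 10 ug/mL), 30 min in the dark at RT. Complex of 50 nM MPP8 and 50 nM b-H3(1-18)K9me3 peptide had been exposed to compounds for 30 min beforehand.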

[7] = biological target: Chromobox protein homolog 1 (Homo sapiens) (UniProt P83916); experiment: qHTS Validation Assay for Inhibitors of HP1-beta Chromodomain Interactions with Methylated Histone Tails (AID 488953); note: nearly all actives have a fitted effect of over 50% in size; note: potency is the fitted concentration of half-maximal effect
Procedure, shortened: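 HP1-beta (50 nM) preformed 30 min with biotinylated H3(1-18)K9me3 peptide (50 nM) in PBS pH 7.4, 0.01% Tween-20. Compounds added for 30 min at room temperature. Complex disruption read by AlphaScreen with streptavidin donor/nickel chelate acceptor beads (10 ug/mL each).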

[8] = biological target: Methanococcus maripaludis chaperonin (MmCpn) (UniProt Q6LX38); experiment: High-Throughput Screening for Modulators of Cytosolic Chaperonin Activity: MmCpn Primary Screen (AID 488978);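 note: 50 nM MmCpn enzyme hydrolysing 30 µM ATP at 37 °C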
Procedure, shortened: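 ADP formation read by HTRF Transcreener, 665/590 nm emission after 320 nm excitation. Enzyme: archaeal chaperonin at 50 nM final; substrate ATP 30 uM final; 10 min, 37C, after 5 min compound preincubation at RT.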

[9] = biological target: D(1A) dopamine receptor (Homo sapiens) (UniProt P21728); experiment: HTS Assay for Allosteric Agonists of the Human D1 Dopamine Receptor: Primary Screen for Agonists (AID 488981)
Procedure, shortened: (§1)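 Tetracycline-induced HEK293 T-REx cells force-coupled to calcium signalling were incubated overnight at 30 C and dye-loaded at room temperature. Calcium flux over 180 s after compound addition flagged agonists; a further 180 s read after EC20 dopamine flagged potentiators.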

[10] = biological target: D(1A) dopamine receptor (Homo sapiens) (UniProt P21728); experiment: HTS Assay for Allosteric Agonists of the Human D1 Dopamine Receptor: Primary Screen for Potentiators (AID 488982)
Procedure, shortened: as §1

[11] = biological target: D(1A) dopamine receptor (Homo sapiens) (UniProt P21728); experiment: HTS Assay for Allosteric Agonists of the Human D1 Dopamine Receptor: Primary Screen for Antagonists (AID 488983);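 note: calcium flux response to an EC80 dopamine challenge measured with no-wash dye; nearly all actives have a fitted effect of over 65% in size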
Procedure, shortened: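 Tetracycline-induced HEK293 T-REx D1 line, force-coupled to calcium flux, read with no-wash calcium dye. Compound added after 10 s baseline, read 180 s for agonism, then EC80 dopamine added and read a further 180 s.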

[12] = Validation screen for small molecules that induce genotoxicity in human embryonic kidney (HEK293T) cells expressing luciferase-tagged ELG1 (AID 493106)
Procedure, shortened: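 HEK293T cells expressing luciferase-tagged ELG1, 2,000 cells/well, exposed to compound 16 hr at 37 °C, 5% CO2. Luciferase read after ONE-Glo, 30 min at room temperature; increased signal indicates genetic stress.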

[13] = biological target: ATPase family AAA domain-containing protein 5 (Homo sapiens) (UniProt Q96QE3); experiment: Validation screen for small molecules that inhibit ELG1-dependent DNA repair in human embryonic kidney (HEK293T) cells expressing luciferase-tagged ELG1 (AID 493107); note: nearly all actives have a fitted effect of over 70% in size; note: potency is the fitted concentration of half-maximal effect
Procedure, shortened: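 HEK293T cells expressing luciferase-tagged ELG1, 2,000 per well, treated with 5-fluorouridine plus compound for 16 h at 37 C. ONE-Glo luminescence after 30 min at room temperature reports ELG1 reporter level.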

[14] = biological target: Transient receptor potential cation channel subfamily V member 1 (Homo sapiens) (UniProt Q8NER1); experiment: HTS Assay for Compounds that Act as Enhancers of the Vanilloid Receptor 1 (AID 488979)
Procedure, shortened: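 TRPV1-expressing cells loaded with Fluo-8 calcium dye; compounds added and calcium influx read kinetically for 3 min (agonist phase), then capsaicin at EC20 added and read 2 min more for enhancement. Fluorescence ex 480/em 520 nm.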

[15] = biological target: Thyrotropin receptor (Homo sapiens) (UniProt P16473); experiment: qHTS Assay for Antagonists of the Thyroid Stimulating Hormone Receptor (AID 488980); note: series mostly up to about 58 µM
Procedure, shortened: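 TSHR-HEK293 cells; 70 uM RO 20-1724 PDE inhibitor; compound + EC80 TSH (4 nM final); anti-cAMP cryptate antibody/cAMP-d2 in lysis buffer, 30 min RT; HTRF 665/620 nm read.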

[16] = biological target: Thyrotropin-releasing hormone receptor (Homo sapiens) (UniProt P34981); experiment: qHTS for Small Molecule Agonists and Allosteric Enhancers of Human TRH Receptor: Validation Screen for Agonists (AID 493127;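 active = calcium activation more than 3 SD above the typical response in the agonist read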); settings: TRH receptor agonist cell assay; at 2 µM; stronger effect = higher value
Procedure, shortened: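 TRHR cells loaded with fluo-8 calcium dye; FDSS kinetic fluorescence (Ex 480/Em 530) read at 1 s/cycle after 23 nL compound addition. Agonist-mode calcium response recorded before the 10 nM TRH (EC20) addition.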

[17] = Quantitative high throughput screen for delayed death inhibitors of the malarial parasite plastid, 48 hour incubation (AID 488752); note: nearly all actives have a fitted effect of over 65% in size; note: potency is the fitted concentration of half-maximal effect
Procedure, shortened: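 Erythrocytes infected with firefly luciferase-expressing P. falciparum (2% hematocrit, 0.1% parasitemia) cultured with compound for 48 h at 37 C, 5% CO2, in RPMI 1640/0.5% Albumax. Growth inhibition read as loss of luminescence.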

[18] = Quantitative high throughput screen for delayed death inhibitors of the malarial parasite plastid, 96 hour incubation (AID 488745); note: nearly all actives have a fitted effect of over 70% in size; note: potency is the fitted concentration of half-maximal effect
Procedure, shortened: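 Luciferase-expressing P. falciparum in erythrocytes (2% hematocrit, 0.1% parasitemia) incubated with compound for 96 h at 37 C, 5% CO2, in RPMI 1640 with 0.5% Albumax. Growth inhibition read as decreased luminescence.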

Sequence of Transient receptor potential cation channel subfamily V member 1 (Homo sapiens) (Q8NER1 whole entry, looked up): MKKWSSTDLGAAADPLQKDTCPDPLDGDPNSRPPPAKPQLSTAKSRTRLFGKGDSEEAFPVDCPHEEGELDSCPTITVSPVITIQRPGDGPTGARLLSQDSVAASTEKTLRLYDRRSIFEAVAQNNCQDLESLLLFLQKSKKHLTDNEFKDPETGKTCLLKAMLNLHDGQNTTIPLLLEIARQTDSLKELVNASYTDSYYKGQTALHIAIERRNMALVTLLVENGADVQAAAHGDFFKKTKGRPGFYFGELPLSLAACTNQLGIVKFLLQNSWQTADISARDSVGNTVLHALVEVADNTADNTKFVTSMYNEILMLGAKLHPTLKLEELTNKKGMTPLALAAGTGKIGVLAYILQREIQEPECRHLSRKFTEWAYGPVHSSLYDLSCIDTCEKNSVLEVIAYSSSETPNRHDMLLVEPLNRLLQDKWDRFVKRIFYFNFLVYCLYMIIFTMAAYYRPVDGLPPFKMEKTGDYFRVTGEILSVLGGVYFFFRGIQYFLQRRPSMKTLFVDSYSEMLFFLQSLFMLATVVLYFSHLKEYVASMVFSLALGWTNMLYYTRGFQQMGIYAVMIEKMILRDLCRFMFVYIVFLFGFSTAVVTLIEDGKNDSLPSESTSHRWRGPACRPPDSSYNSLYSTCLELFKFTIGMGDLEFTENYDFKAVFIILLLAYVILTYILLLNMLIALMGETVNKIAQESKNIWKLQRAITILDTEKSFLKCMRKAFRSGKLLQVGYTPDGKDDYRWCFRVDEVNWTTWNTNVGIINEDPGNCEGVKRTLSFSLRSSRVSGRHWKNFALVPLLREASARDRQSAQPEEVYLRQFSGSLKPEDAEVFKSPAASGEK
Sequence of M-phase phosphoprotein 8 (Homo sapiens) (Q99549 whole entry, looked up): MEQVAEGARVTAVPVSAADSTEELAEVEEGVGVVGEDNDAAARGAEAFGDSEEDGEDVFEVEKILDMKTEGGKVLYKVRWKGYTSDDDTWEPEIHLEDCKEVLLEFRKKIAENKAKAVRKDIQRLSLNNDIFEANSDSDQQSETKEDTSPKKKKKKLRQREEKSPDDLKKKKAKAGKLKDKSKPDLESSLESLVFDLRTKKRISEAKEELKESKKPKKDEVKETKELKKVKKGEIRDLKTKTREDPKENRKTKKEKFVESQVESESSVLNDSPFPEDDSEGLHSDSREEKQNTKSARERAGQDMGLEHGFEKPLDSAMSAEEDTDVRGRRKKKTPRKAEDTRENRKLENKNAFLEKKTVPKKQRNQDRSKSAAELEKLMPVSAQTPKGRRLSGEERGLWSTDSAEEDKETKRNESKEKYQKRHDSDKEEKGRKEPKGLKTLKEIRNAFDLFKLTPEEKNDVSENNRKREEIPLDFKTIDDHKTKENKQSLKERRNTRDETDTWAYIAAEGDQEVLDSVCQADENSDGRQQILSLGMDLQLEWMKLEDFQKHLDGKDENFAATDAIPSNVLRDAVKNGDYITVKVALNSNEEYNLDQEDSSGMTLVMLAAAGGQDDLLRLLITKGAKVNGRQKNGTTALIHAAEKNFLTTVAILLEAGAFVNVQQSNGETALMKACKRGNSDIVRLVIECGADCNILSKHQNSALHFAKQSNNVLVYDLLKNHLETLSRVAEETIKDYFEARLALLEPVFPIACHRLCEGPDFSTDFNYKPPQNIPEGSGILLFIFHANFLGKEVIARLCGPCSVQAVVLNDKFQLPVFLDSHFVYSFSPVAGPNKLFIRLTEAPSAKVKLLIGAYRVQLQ
Sequence of Methanococcus maripaludis chaperonin (MmCpn) (Q6LX38 1-543): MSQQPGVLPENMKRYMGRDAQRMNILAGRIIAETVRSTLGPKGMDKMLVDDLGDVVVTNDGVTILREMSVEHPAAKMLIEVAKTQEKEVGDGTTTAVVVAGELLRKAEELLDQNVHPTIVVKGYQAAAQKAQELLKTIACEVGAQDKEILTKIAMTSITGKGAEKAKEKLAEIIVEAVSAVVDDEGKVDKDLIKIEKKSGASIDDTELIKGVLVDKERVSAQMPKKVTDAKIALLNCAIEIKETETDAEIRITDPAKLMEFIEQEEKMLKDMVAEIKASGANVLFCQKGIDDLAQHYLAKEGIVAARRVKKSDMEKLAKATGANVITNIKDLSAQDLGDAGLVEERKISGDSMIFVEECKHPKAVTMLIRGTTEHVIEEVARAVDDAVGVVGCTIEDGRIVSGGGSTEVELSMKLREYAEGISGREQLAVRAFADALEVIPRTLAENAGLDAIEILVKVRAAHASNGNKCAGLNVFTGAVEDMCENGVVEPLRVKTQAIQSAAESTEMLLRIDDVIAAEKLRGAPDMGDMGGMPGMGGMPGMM
Sequence of Beta-2 adrenergic receptor (Homo sapiens) (P07550 whole entry, looked up): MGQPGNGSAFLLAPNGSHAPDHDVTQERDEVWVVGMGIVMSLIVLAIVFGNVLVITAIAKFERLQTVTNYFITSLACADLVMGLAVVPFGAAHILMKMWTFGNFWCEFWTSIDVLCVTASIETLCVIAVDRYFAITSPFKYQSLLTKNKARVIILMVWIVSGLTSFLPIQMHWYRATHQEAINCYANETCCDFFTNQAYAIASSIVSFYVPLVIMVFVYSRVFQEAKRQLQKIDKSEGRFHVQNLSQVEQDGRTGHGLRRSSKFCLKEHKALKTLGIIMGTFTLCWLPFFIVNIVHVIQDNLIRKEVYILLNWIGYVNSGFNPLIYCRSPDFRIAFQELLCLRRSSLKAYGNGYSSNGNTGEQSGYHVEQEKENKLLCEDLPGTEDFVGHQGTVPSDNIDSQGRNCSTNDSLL
Sequence of ATPase family AAA domain-containing protein 5 (Homo sapiens) (Q96QE3 whole entry, looked up, the tested form may be a part): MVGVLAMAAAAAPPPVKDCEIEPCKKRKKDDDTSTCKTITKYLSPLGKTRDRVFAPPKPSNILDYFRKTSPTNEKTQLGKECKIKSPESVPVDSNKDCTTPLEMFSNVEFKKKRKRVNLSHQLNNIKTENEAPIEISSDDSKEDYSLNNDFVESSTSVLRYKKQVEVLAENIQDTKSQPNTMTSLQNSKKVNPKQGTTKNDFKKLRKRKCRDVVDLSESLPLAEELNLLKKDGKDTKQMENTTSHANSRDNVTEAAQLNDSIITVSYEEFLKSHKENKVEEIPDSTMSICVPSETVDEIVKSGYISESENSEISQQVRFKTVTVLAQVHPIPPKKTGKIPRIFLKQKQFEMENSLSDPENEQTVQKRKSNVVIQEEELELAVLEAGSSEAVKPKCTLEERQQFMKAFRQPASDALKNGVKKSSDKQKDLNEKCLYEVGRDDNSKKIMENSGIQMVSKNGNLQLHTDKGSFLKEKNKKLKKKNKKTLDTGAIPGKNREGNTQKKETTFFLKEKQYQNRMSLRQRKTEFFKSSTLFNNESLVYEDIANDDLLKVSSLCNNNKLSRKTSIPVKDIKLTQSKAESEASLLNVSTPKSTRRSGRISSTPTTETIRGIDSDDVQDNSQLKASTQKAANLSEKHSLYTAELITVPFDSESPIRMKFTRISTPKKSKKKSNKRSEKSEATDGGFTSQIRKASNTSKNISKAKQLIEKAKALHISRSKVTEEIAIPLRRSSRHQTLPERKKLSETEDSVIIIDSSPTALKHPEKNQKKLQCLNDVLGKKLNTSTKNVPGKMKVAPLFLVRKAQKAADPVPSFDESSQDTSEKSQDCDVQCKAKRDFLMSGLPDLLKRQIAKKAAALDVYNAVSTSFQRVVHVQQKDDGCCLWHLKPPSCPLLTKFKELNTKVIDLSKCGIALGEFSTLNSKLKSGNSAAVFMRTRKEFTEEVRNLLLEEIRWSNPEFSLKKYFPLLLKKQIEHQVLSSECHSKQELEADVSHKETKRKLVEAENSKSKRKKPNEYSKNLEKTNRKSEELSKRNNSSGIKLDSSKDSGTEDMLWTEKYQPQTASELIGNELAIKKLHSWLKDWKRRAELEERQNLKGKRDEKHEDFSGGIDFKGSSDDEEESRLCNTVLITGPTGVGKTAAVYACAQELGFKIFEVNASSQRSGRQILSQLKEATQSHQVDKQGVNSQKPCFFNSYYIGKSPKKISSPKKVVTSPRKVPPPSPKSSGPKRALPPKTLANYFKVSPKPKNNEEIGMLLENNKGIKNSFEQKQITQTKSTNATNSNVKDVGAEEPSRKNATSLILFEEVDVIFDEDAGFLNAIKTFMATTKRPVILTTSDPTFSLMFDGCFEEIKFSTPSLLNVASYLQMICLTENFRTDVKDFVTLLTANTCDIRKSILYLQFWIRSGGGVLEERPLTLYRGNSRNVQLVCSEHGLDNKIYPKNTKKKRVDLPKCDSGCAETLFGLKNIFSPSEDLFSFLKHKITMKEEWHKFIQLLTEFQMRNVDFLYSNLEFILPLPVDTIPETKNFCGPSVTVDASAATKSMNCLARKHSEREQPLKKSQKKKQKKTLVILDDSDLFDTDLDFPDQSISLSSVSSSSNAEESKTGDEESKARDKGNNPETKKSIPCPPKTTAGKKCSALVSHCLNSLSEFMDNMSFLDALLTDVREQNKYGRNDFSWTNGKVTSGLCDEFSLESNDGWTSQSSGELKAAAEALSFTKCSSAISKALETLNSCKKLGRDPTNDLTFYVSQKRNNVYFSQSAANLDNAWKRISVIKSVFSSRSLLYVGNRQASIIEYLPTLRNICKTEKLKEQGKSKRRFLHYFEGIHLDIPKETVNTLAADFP
Sequence of Chromobox protein homolog 1 (Homo sapiens) (P83916 whole entry, looked up): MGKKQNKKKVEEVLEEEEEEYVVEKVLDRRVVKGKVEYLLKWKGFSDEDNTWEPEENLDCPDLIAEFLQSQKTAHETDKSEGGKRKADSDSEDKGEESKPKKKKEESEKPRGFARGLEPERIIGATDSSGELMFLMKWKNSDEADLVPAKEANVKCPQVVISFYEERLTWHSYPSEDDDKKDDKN
Sequence of Flap endonuclease 1 (Homo sapiens) (P39748 whole entry, looked up): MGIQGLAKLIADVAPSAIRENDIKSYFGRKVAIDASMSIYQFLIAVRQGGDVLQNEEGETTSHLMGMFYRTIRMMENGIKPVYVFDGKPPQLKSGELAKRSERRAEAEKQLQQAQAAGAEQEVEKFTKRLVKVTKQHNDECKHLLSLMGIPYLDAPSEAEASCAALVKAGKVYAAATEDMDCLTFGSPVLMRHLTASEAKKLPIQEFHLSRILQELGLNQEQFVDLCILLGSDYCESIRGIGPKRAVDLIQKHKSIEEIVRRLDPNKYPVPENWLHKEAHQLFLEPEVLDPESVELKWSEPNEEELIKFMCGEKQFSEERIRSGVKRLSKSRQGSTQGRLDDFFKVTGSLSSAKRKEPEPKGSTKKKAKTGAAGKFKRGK

Row | SMILES | outcome [1] | Potency [2] | outcome [3] | Potency [4] | Potency [5] | Potency [6] | Potency [7] | outcome [8] | Potency [9] | Potency [10] | Potency [11] | Potency [12] | Potency [13] | outcome [14] | outcome [15] | activation [16] [%] | Potency [17] | Potency [18]
1 | C=CCNc1ncnc2ccc(Br)cc12 | inactive | inactive | inactive | inactive | inactive | inactive | inactive | inactive | inactive | inactive | inactive | inactive | 7.3 µM (active) | – | – | – | – | –
2 | CCCCCC[C@@H]([C@@H](C)O)n1cnc2c(N)ncnc21 | inactive | inactive | inactive | inactive | – | inactive | – | – | inactive | inactive | – | inactive | inactive | inactive | inactive | – | – | –
3 | COC(=O)C1=C(C)NC(C)=C([N+](=O)[O-])C1c1ccccc1C(F)(F)F (centres undefined) | inactive | inactive | inactive | inactive | inactive | inactive | – | inactive | inactive | inactive | inactive | inactive | inactive | inactive | inactive | -3.94 | – | –
4 | NC[C@@H]1O[C@H](c2ccccc2)Cc2c1ccc(O)c2O | inactive | inactive | inactive | inactive | – | inactive | inactive | – | inactive | inactive | – | inactive | inactive | – | – | – | – | –
5 | N#CC(C#N)=C(N)/C(C#N)=C/c1ccc(O)cc1 | inactive | inactive | inactive | – | inactive | inactive | – | inactive | inactive | inactive | inactive | inactive | inactive | – | inactive | 0.25 | inactive | –
6 | COc1cc([C@@H]2c3cc4c(cc3[C@H](O)C3COC(=O)[C@@H]32)OCO4)cc(OC)c1OC (some centres undefined) | inactive | inactive | inactive | – | inactive | inactive | inactive | inactive | inactive | inactive | inactive | – | – | inactive | inactive | 0.5 | – | –
7 | Nc1ncnc2c1nc(Br)n2C1OC2COP(=O)(O)O[C@@H]2C1O (some centres undefined) | inactive | inactive | inactive | inactive | inactive | inactive | inactive | inactive | – | inactive | – | – | inactive | – | – | – | – | –
8 | CC(C)(C)c1ccc(/C=C/C(=O)Nc2ccc3c(c2)OCCO3)cc1 | inactive | inactive | inactive | inactive | inactive | inactive | – | inactive | inactive | inactive | inactive | inactive | 18.3 µM (active) | – | – | – | – | –
9 | CC(=O)O[C@H]1Cc2ccccc2N(C(N)=O)c2ccccc21 | inactive | inactive | inactive | inactive | inactive | inactive | – | inactive | inactive | inactive | inactive | inactive | inactive | – | – | – | – | –
10 | O=c1[nH]ccc2c(O)cccc12 | inactive | – | inactive | inactive | inactive | inactive | inactive | inactive | inactive | inactive | inactive | – | inactive | inactive | inactive | 1.12 | inactive | inactive
11 | CCCCCCC/C=C\CCCCCCCCC(=O)O | inactive | – | inactive | inactive | inactive | inactive | inactive | inactive | inactive | – | inactive | inactive | inactive | inactive | inactive | 1.5 | inactive | inactive
12 | C[N+](C)(C)CC=O | inactive | – | inactive | inactive | inactive | inactive | inactive | inactive | inactive | inactive | inactive | inactive | inactive | inactive | inactive | 1.56 | inactive | inactive
13 | c1ccc2c(c1)CCC[C@H]2Nc1nc2ccccc2[nH]1 | inactive | inactive | – | inactive | inactive | inactive | – | – | inactive | inactive | – | inactive | – | – | – | – | – | –
14 | CCCCCCCCCCCCCCC[C@H](O)[C@H](N)CO | inactive | – | inactive | inactive | inactive | inactive | 89.1 µM (active) | inactive | inactive | inactive | inactive | inactive | inactive | inactive | inactive | 1.44 | inactive | inactive
15 | CC(C)C[C@H](NC(=O)C1OC1C(=O)O)C(=O)NCCCCN=C(N)N (some centres undefined) | inactive | – | inactive | inactive | inactive | inactive | 0.006 µM (active) | inactive | – | inactive | – | inactive | inactive | inactive | inactive | 0 | 5.86 µM (active) | 2.33 µM (active)
